DT40 TDP1 no CPT: qHTS for Inhibitors of human tyrosyl-DNA phosphodiesterase 1 (TDP1): qHTS in cells in absence of CPT | AID 686978, 2013 | hit rate 15% among 420,000 | Potency, µM (series often up to 46.2 µM), for the others: at the top dose activity change, negative = growth inhibition, most hits filed as inhibitors | DT40 Tdp1-/- hTDP1 cells, no CPT, ATP luminescence, 48 h; further: potency means the concentration at half of the fitted maximal effect; nearly all actives have a fitted effect of over 55% in size
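Stably hTDP1-transfected Tdp1-null chicken DT40 cells were treated with library compounds minus camptothecin and grown for at least 48 hr at 37 °C, after which cellular ATP was quantified by luminescence.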
HT1080NT lethal: qHTS for induction of synthetic lethality in tumor cells producing 2HG: qHTS for the HT-1080-NT fibrosarcoma cell line; hit rate 1.6% among 360,000; HT-1080-NT fibrosarcoma viability, CellTiter-Glo ATP luminescence, 48 h; Potency, µM (series often up to 46.1 µM), inactives show at the top dose activity, negative = less viability, actives largely listed as cytotoxic;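 further: NT is the 2HG producing partner of a matched IDH1 knockdown line; potency means the concentration at half of the fitted maximal effect; 0% = DMSO-treated cells and -100% = media-only wells without cells; nearly all actives have a fitted effect of over 55% in size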
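Viability by CellTiter-Glo luminescence after 48 h compound exposure at 37C of HT-1080-NT cells (750/well, RPMI, 5% FBS). % activity scaled between DMSO wells and medium-only wells, then curve-fitted and categorized by curve class.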
uPA generation: qHTS for Inhibitors of Cell Surface uPA Generation. cell surface uPA generation assay, qHTS. Potency, µM (series often up to 38.3 µM), without a hit: at the top dose activity change, negative = inhibition, actives largely listed as inhibitors. hit rate 0.31% among 330,000; active means well fitted inhibition curve with a large enough effect; inconclusive means small, poorly fitted or top-dose-only effect; inactive means no such curve, though single readings can be large or run the other way; tested in mouse RAW 264.7 cells; further: potency means the concentration at half of the fitted maximal effect; nearly all actives have a fitted effect of over 55% in size
IL-1B inflam inh: qHTS for Inhibitors of Inflammasome Signaling: IL-1-beta AlphaLISA Primary Screen | AID 743279, 2014 | hit rate 4.7% among 360,000 | THP-1 LPS/ATP IL-1B secretion, AlphaLISA, 16 h; active compounds read low | activity change, % at 57.5 µM; in the data active means activity change below about -50%; inconclusive means mostly about -30% to -49%
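THP-1 cells pretreated 1 hr with compounds (up to 57.5 uM final), then stimulated with LPS (250 ng/mL final) plus ATP (1.25 mM final); secreted IL-1B measured by AlphaLISA after 16 hr, decreased signal indicating inhibition.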
HT1080 IDH1KD tx: qHTS for induction of synthetic lethality in tumor cells producing 2HG: qHTS for the HT-1080-IDH1KD cell line. Potency, µM (doses to about 46.1 µM), inactives show top-dose activity, negative = toxicity, usual class: cytotoxic. hit rate 2% among 360,000. AID 686971, 2013. HT-1080 IDH1 knockdown viability, ATP luminescence, 48 h;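 further: potency means the concentration at half of the fitted maximal effect; 0% = DMSO wells and -100% = cell-free medium wells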
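In this qHTS, HT-1080 cells depleted of IDH1 are exposed for 48 h at 37 °C to compound titrations. Toxicity is scored from CellTiter-Glo luminescence, with DMSO as full viability and medium alone as none.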
TDP1 cell CPT: qHTS for Inhibitors of human tyrosyl-DNA phosphodiesterase 1 (TDP1): qHTS in cells in presence of CPT. chicken DT40 Tdp1-/-;hTDP1 cells + 20 nM CPT, ATP luminescence, 48 h. Potency, µM (series often up to 46.2 µM), without a hit: top-dose activity change, negative = growth inhibition, actives largely listed as inhibitors. hit rate 12% among 420,000. AID 686979, 2013; further: potency means the concentration at half of the fitted maximal effect; nearly all actives have a fitted effect of over 55% in size
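Cell growth measured by CellTiter-Glo luminescence after a minimum 48 h, 37 C compound exposure with 20 nM CPT in Tdp1-knockout DT40 cells stably expressing hTDP1, seeded 400/well; qHTS titration format.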
Active calls of the source: *; i = inactive; ? = inconclusive; nt = no result shown. Hits are enriched below; roughly 19% of the tested compounds scored in any of these assays. Unless noted, the call rests on the fitted dose curve; in most records, active means well fitted curve in the direction sought with a large enough effect; inconclusive means small, poorly fitted or top-dose-only effect, or another doubt; inactive means no such curve, though single readings can be large; an effect the other way counts as inactive or inconclusive. Unless noted, on the % scale 0 is the no-effect control and ±100 the full control effect.

SMILES	DT40 TDP1 no CPT	HT1080NT lethal	uPA generation	IL-1B inflam inh	HT1080 IDH1KD tx	TDP1 cell CPT
Cc1c(C)c2cc3c(C)coc3cc2oc1=O	20%	2%	-1%	-51*	13%	8%
CC(c1ccccc1F)n1cc(C(=O)NCCCc2nc3ccccc3[nH]2)nn1 (stereo not given)	-15%	1%	3%	-8	1%	4%
Cc1nc(C(C)NC2CCN(c3cccc(NC(=O)c4ccncc4)c3)CC2)cs1 (stereo not given)	-21%	nt	nt	nt	nt	?
O=C(COC(=O)C1CCN(S(=O)(=O)c2cccs2)CC1)NCc1ccc(F)cc1	10%	-2%	0%	35	17%	18%
COC(=O)CSc1[nH]c2cc(C)ccc2c1[N+](=O)[O-]	?	0%	-3%	42	-6%	?
Cc1ccc(S(=O)(=O)N2CCCCC2)cc1NC(=O)CCNC(=O)c1ccc([N+](=O)[O-])cc1	16µM*	-5%	-2%	8	-3%	23µM*
O[C@H]1CN(CC2CCCCC2)[C@@H](c2ccc(Cl)cc2)C[C@@H]1n1cc(-c2ccc(F)cc2)nn1	21µM*	8%	nt	-11	8%	?
COc1ccc(OC)c(NC(=O)Nc2ccc(O)c3ccccc23)c1	4.6µM*	?	1%	20	?	2.6µM*
CCOC(=O)CCc1c(C)n[nH]c1C	-20%	6%	4%	13	4%	-1%
Cc1c(C(=O)NCc2ccccc2Cl)cccc1-n1cnc2cccnc21	23µM*	nt	nt	nt	nt	18µM*
Cc1sc(NC(=O)c2ccco2)c(C(c2cccnc2)N2CCN(C)CC2)c1C (stereo not given)	12µM*	-29%	3%	-4	-10%	21µM*
O=C(CCNC(=O)Cn1ccc2ccccc2c1=O)NCCCN1CCN(c2ccccc2F)CC1	-10%	2%	-2%	1	-2%	-24%
O=C(Nc1ccc(Cl)c(C(F)(F)F)c1)c1ccco1	?	-5%	1%	?	-1%	-21%
O=C(/C=C/c1ccccc1Cl)Nc1cccc(S(=O)(=O)NC2=NCCCCC2)c1	?	?	-7%	-64*	-13%	?
O=C1OCCC1=COCCCCCCOC=C1CCOC1=O	?	-1%	nt	8	-15%	-10%
COc1cc(CN2C[C@@H](CO)O[C@@H](n3cnc4c(NCC(C)C)ncnc43)C2)cc(OC)c1OC	2%	3%	nt	13	0%	-1%
O=C(CN1C(=O)CCS(=O)(=O)c2ccccc21)Nc1ccc(Cl)cc1	10%	3%	-2%	0	2%	-2%
CN(C)C(=O)c1ccc(-c2cncnc2NCCc2cnc[nH]2)cc1	-23%	nt	nt	nt	nt	?
O=C(CCc1nc(-c2ccc(F)cc2)no1)Nc1cccc(C(=O)NC2CC2)c1	16µM*	0%	5%	18	2%	?
